From PubChem BioAssay AID777 (Sanford-Burnham Center for Chemical Genomics, 2007) come the findings set out here.

Screen size: about 96,000 compounds; about 19,000 (20%) were called active. A selection follows. Unmarked numbers belong to inactive results.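 The calls were made as follows: active = blocking of liver enzyme CYP2C9 beyond about 50% at 5 µM (limit read from the data); inactive = the rest.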

Sequence of Cytochrome P450 2C9 (Homo sapiens) (P11712 whole entry, looked up): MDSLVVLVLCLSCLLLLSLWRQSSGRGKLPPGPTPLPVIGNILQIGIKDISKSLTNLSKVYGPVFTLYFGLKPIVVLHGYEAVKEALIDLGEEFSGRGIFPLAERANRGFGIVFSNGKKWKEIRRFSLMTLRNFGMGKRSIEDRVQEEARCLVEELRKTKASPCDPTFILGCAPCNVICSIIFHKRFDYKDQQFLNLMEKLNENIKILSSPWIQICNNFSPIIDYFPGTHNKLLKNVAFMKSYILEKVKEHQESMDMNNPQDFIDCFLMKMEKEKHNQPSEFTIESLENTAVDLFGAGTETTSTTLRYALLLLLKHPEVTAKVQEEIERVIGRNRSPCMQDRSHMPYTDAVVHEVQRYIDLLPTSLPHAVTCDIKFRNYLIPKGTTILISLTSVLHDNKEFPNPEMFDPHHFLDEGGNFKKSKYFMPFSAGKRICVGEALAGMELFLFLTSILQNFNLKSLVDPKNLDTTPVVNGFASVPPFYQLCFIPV

This assay concerns the target Cytochrome P450 2C9 (Homo sapiens) (UniProt P11712). The experiment in a line: blockers of cytochrome P450 2C9 activity – biochemical, luminescence, ADME assay, primary screen (AID 777). Particulars: CYP2C9 Supersomes, luciferin-H conversion, at 5 µM, stronger effect = higher value.
As to `CC1=NCCN1S(=O)(=O)c1ccc(Br)c(C)c1`, the inhibition (commonly the drop in the measured response relative to a control, in per cent) was -80.5%.
Under `Cn1c(=O)c2cn(-c3cccc4ccccc34)cc2n(C)c1=O` stands 71.3% (active).
On to `CCCS(=O)(=O)N1CCCC(C(=O)NCc2ccco2)C1` (centres undefined), for which the inhibition was 0.9%.
Then `COc1ccc(-c2cc(C(F)(F)F)n3nc(C(=O)N4CCOCC4)c(Cl)c3n2)cc1`, with 0.7%.
Under `COc1ccccc1-n1nnnc1S(=O)(=O)Cc1ccc(Cl)cc1` stands 45.6%; under `CCS(=O)(=O)c1ccc2c(c1)N(S(=O)(=O)c1ccccc1)CC(C(=O)O)O2` (centres undefined), 42.8%.
On to `Cc1ccc2[nH]c(=O)c(-c3nc4c(C)cccn4c3NCc3ccco3)cc2c1`, for which the inhibition is 13%.
Take `CCOc1ncccc1C(=O)OCc1cn2cc(Cl)ccc2n1`: the inhibition is 45%.
Then `COc1ccc(-c2cc3nc(C)c(CCC(=O)NC(C)CCc4ccco4)c(C)n3n2)c(OC)c1` (centres undefined), with 37.5%; and `CCCCCn1c(SCCC(C)C)nc2c1c(=O)[nH]c(=O)n2C`, with 10.1%; and `Cc1c(C#N)c2ncn(CC#N)c(=O)c2n1-c1ccccc1`, with -15.9%.
Under `CC1=C2C(=O)OC(c3ccoc3)C2(C)CCC1` (centres undefined) stands 57.9% (active); under `Cc1ccc(SCC(=O)NC(=O)NCc2ccco2)c(C)c1`, 30%.
For `Cc1cccc(-n2c(N)cc(=O)nc2SC(C)C(=O)NC2CCCCC2)c1` (centres undefined), the inhibition is 27.7%.
Under `COC(=O)c1ccc(CSc2ccc3nnc(-c4ccccc4)n3n2)o1` stands 96.2% (active); under `CCOC(=O)Nc1ccc2c(c1)N(C(=O)CN1CCN3CCCC3C1)c1ccccc1CC2` (centres undefined), 0.1%.
For the compound `O=C(Nc1cc2ccccc2oc1=O)C1CCCCC1`, the inhibition is 3.6%.
For the compound `Cc1ccc(S(=O)(=O)NCC(C)NS(C)(=O)=O)cc1` (centres undefined), the inhibition is 60.2% (active).
Then `Cc1cccc2cc(CN(Cc3ccc4c(c3)OCO4)Cc3nnnn3C3CCCC3)c(=O)[nH]c12`, with 38.4%; and `O=C1c2ccncc2C(=O)N1C1CCCCC1`, with 12.5%.
Regarding `Cc1ccc(-c2noc(-c3ccccc3C(=O)NCC3CCCO3)n2)cc1` (centres undefined), the inhibition was 70.8% (active).
For `CCOC(=O)c1c(C)nc(-c2ccccc2)nc1NC(=O)C(C)C`, the inhibition is 23%.
For the compound `Cc1ccc(-n2c(=O)c(C#N)cc3c(=O)n4ccccc4nc32)cc1C`, the inhibition is -2.8%.
Under `O=C(CCC(=O)OCc1cccc(C(=O)Oc2ccccc2)c1)Nc1cccc2ccccc12` stands 95.5% (active); under `Cc1cccc(NC(=O)CSc2nnc(NC(=O)CN3CCOCC3)s2)c1`, 10.9%; under `CCc1ccc(CNC(=O)C2CCCN(c3nc4ccccc4o3)C2)cc1` (centres undefined), 45%.
As for `CCCCCCc1cc2cc(-c3nnc(-c4ccccc4)o3)c(=O)oc2cc1O`, the inhibition is 90.8% (active).
Then `CCN(CC)S(=O)(=O)c1cc(C(=O)Nc2ccccn2)ccc1C`, with 38.8%.
As for `O=C(NCc1ccccc1Cl)c1csc2c1CCCCC2`, the inhibition was -153%.
Then `CCOc1cc(N2CCOCC2)c(OCC)cc1NC(=O)COC(=O)[C@H](Cc1c[nH]c2ccccc12)NC(C)=O`, with 45.8%; and `CCN(CC)S(=O)(=O)c1ccc2nc(CSc3nnnn3-c3ccc(O)cc3)[nH]c2c1`, with 97.3% (active).
For the compound `CCOC(=O)c1c(-c2ccccc2)csc1NC(=S)NC(=O)c1ccccc1`, the inhibition was 55% (active).
Then `O=C(Nc1cc(N2CCOCC2)ncn1)NC1(C(F)(F)F)Oc2ccc(Cl)cc2O1` (centres undefined), with 21.6%; and `Cc1ccsc1CNn1cnnc1SCc1ccccc1F`, with 13.9%.
Regarding `COc1cccc(-n2c(SCC(=O)NC3CCCCC3)nc3n[nH]c(C)c3c2=N)c1`, the inhibition was 19.4%.
Under `CC(CN1CCCCC1)OC(=O)c1ccccc1Cl` (centres undefined) stands 9.2%; under `Cc1nc(C)c2c(c1C(F)(F)F)-c1ccccc1C2(F)F`, -9.6%; under `CCCCN=C1N/C(=C\c2ccco2)C(=O)N1c1ccccc1`, 2.2%.
Turning to `Cc1nc(SCC(=O)Nc2cc(C)on2)c2c3c(sc2n1)CCCC3`, the inhibition is -1.7%.
As to `Cc1nnc(SCc2cc(=O)[nH]c(N3CCN(Cc4ccccc4)CC3)n2)s1`, the inhibition was 56.4% (active).
In the case of `CC(C)(C)c1cc2cccnc2n1Cc1cccc(F)c1`, the inhibition is 6.5%.
Consider `O=C(CSc1nc2ncccc2[nH]1)Nc1ccc2c(c1)OCCO2`, for which the inhibition is 95.5% (active).
Then `COC(=O)c1ccc(C2C3=C(Nc4nnnn42)c2ccccc2OC3)cc1` (centres undefined), with 92.8% (active); and `Cc1ccc(N2C(=O)S/C(=C/c3cn(C)c4ccccc34)C2=O)cc1`, with -33.6%.
`CSC1=N/C(=C\C=C\c2cccs2)C(=O)S1`: the inhibition was -10.5%.
Under `C=CCn1c(=S)[nH]c2nc3c(cc2c1=O)COC(C)(C)C3` stands 31.2%; under `O=C(NCc1ccc(Cl)cc1)c1cc(=O)nc2sc(-c3ccccc3)nn12`, 2.9%; under `O=C(O)c1cc(S(=O)(=O)N2CCCCCC2)c(Cl)cc1Cl`, 22.4%.
Then `CCCn1c(O)c(CN2CCCC(C)C2)c(C)c(C#N)c1=O` (centres undefined), with 5.2%; and `COc1ccc(Cl)cc1NC(=O)CN(C)C(=O)CNC(=O)C12CC3CC(CC(C3)C1)C2`, with 44.8%.
Under `CC(C)OC(=O)c1cc(NC(=O)C2C3CCC(O3)C2C(=O)O)cc(C(=O)OC(C)C)c1` (centres undefined) stands 79.4% (active); under `O=C(Cn1c(-c2cncs2)nc2ccccc21)NC1CCCC1`, 2.4%; under `O=C1CSC2=NCN(c3ccccc3)CN12`, 26.1%.
`CCOc1c2ccc(C(=O)NCc3ccc4c(c3)OCO4)cc2nn1C`: the inhibition is 41.4%.
`CC(C)NS(=O)(=O)c1ccc(CCC(=O)N2CCOCC2)cc1`: the inhibition is 0%.
Turning to `COc1ccc(N(CC(=O)NC2CCCCC2)S(=O)(=O)c2c(C)[nH]c(=O)[nH]c2=O)cc1`, the inhibition is 33.9%.
Under `COc1ccc(-c2cc3n(n2)CCc2nc4ccccc4n2-3)cc1` stands -8.6%.
Under `CS(=O)(=O)N(CC(=O)NCc1ccco1)c1ccc2c(c1)OCO2` stands 2.2%.
In the case of `CCC12CN3CC(CC)(CN(C1)C31C(=O)N(C)c3ccc(C)cc31)C2=O` (centres undefined), the inhibition is 3.6%.
Under `O=S(=O)(Nc1nccs1)c1ccc2c(c1)OCCO2` stands -23.3%.
Then `COc1ccccc1-c1nc(C#N)c(N2CCC(C(N)=O)CC2)o1`, with -9.8%; and `Cn1nc(C(F)(F)F)c2cc(NC(=O)OCC(C)(C)C)sc21`, with -4.4%.
For the compound `COc1cc(C2C(C#N)=C(N)Oc3n[nH]c(-c4ccccn4)c32)cc(OC)c1OC` (centres undefined), the inhibition is -6.2%.
Under `O=C(/C=C/Sc1ncn[nH]1)c1ccc(Cl)cc1` stands 10.9%; under `CCC(C)(C(=O)NC1CCCCC1)N(C)C(=O)c1ccc2c(c1)OCO2` (centres undefined), -1.7%.
Under `CN1CCCc2cc(C#N)c(=O)[nH]c21` stands 45.5%; under `CC(=O)NS(=O)(=O)c1ccc(NC(=S)NC(=O)C(C)(C)C)cc1`, -22.1%; under `CCCC(=O)Nc1cc(OCC)c(NC(=O)NC2CCCCC2)cc1OCC`, 4.7%.
Under `Cc1ccc(NC(=O)N2CCC(C(=O)NCc3ccc(F)cc3)CC2)cc1` stands 34%; under `NS(=O)(=O)c1ccc(Nc2nc(-c3ccccc3)cs2)cc1`, 58% (active).
For the compound `Cc1nnc(SCC(=O)NC2CCCC2)s1`, the inhibition is 11.5%.
Then `Cc1ccc(-c2nc(C)sc2CC(=O)O)cc1`, with 5.6%; and `CCC(C)n1c(-c2cc(OC)c(OC)c(OC)c2)nc2nc3ccccc3nc21` (centres undefined), with 95.3% (active); and `COC(=O)c1ccc2c(c1)S(=O)(=O)NC(=NCCCN1CCOCC1)S2`, with 11.4%.
Consider `CC12CCC(C(=O)N(CCC#N)CCC#N)(CC1=O)C2(C)C` (centres undefined), for which the inhibition was -10.7%.
Under `CNC(=O)c1c(NC(NC(=O)c2ccco2)C(=O)c2ccc(Cl)cc2)sc2c1CCCC2` (centres undefined) stands 46.5%; under `CN(C)/C=C/c1c(C#N)c(=O)ncn1Cc1ccccc1`, 3.3%.
`CCOC(=O)c1cn(CC(=O)Nc2ccc(C(C)C)cc2)nn1`: the inhibition was 17.6%.
Under `COC(=O)c1cccc(NC(=O)CSc2nc(C)cc(=O)[nH]2)c1` stands 42.6%; under `CCOC(=O)c1c(NC(=O)c2ccc(N3CCOCC3)c([N+](=O)[O-])c2)sc(C)c1C`, 7.5%.
Under `COc1ccc(-c2nnc(SC(=O)N3c4ccccc4Sc4ccccc43)o2)cc1` stands 83.1% (active); under `Cc1ccc(-c2nnc(SC(C)C#N)n2N)cc1` (centres undefined), 1.1%; under `O=C(COC(=O)C12CC3CC(CC(C3)C1)C2)NCc1ccco1`, 35.4%.
Under `O=C(Cn1c(=O)n(Cc2ccco2)c(=O)c2ccccc21)NCC1CCCO1` (centres undefined) stands 57.3% (active).
Consider `C=CCc1cccc2cc(C(=O)N3CCN(C(=O)OCC)CC3)c(=O)oc12`, for which the inhibition was -112%.
`Cc1ccc(OCC(=O)Nc2ccc(-c3nnc(-c4ccco4)o3)cc2)cc1`: the inhibition was 66.3% (active).
For the compound `CCC(C)(C)n1nnnc1CN1CCN(c2nc3ccc(C)cc3cc2C#N)CC1`, the inhibition is 8.7%.
Under `Cc1cc(NC(=O)Nc2ccccc2)n(-c2ccccc2)n1` stands 14.5%.
As to `Oc1ccccc1CNc1ncc(Br)cc1Br`, the inhibition was -39.9%.
Under `O=C(Nc1nnc(C2CC2)s1)c1ccccn1` stands -32.1%; under `CCCCOC(=O)c1[nH]c(C)c(C(=O)OC)c1C`, 61.2% (active).
On to `COc1ccc2c(c1OC)C(=O)OC2c1c(O)nc(SC)n(-c2ccccc2)c1=O` (centres undefined), for which the inhibition is -12.4%.
For `O=S1(=O)CCN2C(=N1)SC1=C2CCN(Cc2ccccc2)C1`, the inhibition is 0.4%.
With `COc1ccc2c(c1)CCc1c(C(=O)N3CCCC3)noc1-2`, the inhibition is -6.1%.
